# Assay outcomes: PubChem BioAssay, National Center for Advancing Translational Sciences (NCATS)
# Rows were chosen to be rich in hits. Some 7.3% of all compounds tested hit in one or more screens of this group.
# VACV Venus inh – inhibitors of vaccinia virus (Venus reporter). AID 720580. 330,000 compounds, 0.46% hits. Potency, µM (series often up to 36.5 µM), for inactives: top-dose activity change, negative = inhibition, actives largely listed as inhibitors. Vaccinia virus Venus reporter expression, fluorescence; calls by dose curve; tested in A549 cells; further: potency means the concentration at half of the fitted maximal effect; nearly all actives have a fitted effect of over 30% in size
# Vaccinia mCherry – vaccinia inhibition (mCherry reporter). Potency, µM (doses to about 36.5 µM), inactives show top-dose activity change, negative = inhibition, most hits filed as inhibitors. 310,000 compounds, 0.63% hits. Vaccinia virus mCherry reporter infection, fluorescence; calls by dose curve; tested in A549 cells; further: potency means the concentration at half of the fitted maximal effect; nearly all actives have a fitted effect of over 35% in size
# HCMV inh – human cytomegalovirus inhibition. HFF cells, HCMV-luciferase reporter, 72 h; active compounds read low. activity change, negative = inhibition, % at 57.5 µM. 410,000 compounds, 4.5% hits. AID 1259415; in the data active means activity change below about -60%; inconclusive means no clear call, values can overlap the other calls; inactive means above about -39%
#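 Inhibition of viral replication was scored as loss of reporter luminescence in HFFs infected with HCMV-luciferase (MOI 1 PFU/cell) for 72 h; compounds tested at 2 doses, normalized to buffer and Salinomycin controls.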
# HCV inhibitor – inhibitors of hepatitis C virus infection. Huh7.5.1 HCVcc-Cre infection, luciferase reporter, 44 h. Potency, µM (series often up to 41.8 µM), for the others: top-dose activity change, negative = inhibition, usual class: inhibitors. 340,000 compounds, 3.4% hits. AID 651820; active means well fitted inhibition curve with a large enough effect; inconclusive means small, poorly fitted or top-dose-only effect, or another doubt; inactive means no such curve, though single readings can be large or run the other way; further: potency means the concentration at half of the fitted maximal effect
#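 Cells (1,000/well) were plated 4 h before compound, then infected with HCVcc-Cre virus (~0.5 moi). After 44 h further culture, infection was read as luciferase luminescence following a 15 min substrate incubation at room temperature.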
# FMDV inh – foot and mouth disease virus antiviral activity; FMDV antiviral cell-based qHTS; Potency, µM (top dose mostly 57.9 µM), without a hit: at the top dose activity change, negative = inhibition, hits mostly inhibitors; 410,000 compounds, 1.2% hits; calls by dose curve; tested in HEK293T cells; further: read-out not given here; potency means the concentration at half of the fitted maximal effect; nearly all actives have a fitted effect of over 45% in size
# Starred values were filed as active, the others as inactive; i = inactive; ? = inconclusive; / = not tested or not shown; + = active, no number; [ ] = remark or other dose. On the % scale 0 is the no-effect control and ±100 the full control effect.
SMILES,VACV Venus inh,Vaccinia mCherry,HCMV inh,HCV inhibitor,FMDV inh
COc1ccc(OC)c(-c2nnc3n2N=C(c2ccc(OC)c(OC4CCOC4)c2)CS3)c1 (configuration not stated),/,/,-75*,/,-17%
Cn1c(Cc2ccccc2)nnc1SCc1ccc(C(=O)O)cc1,-13%,-9%,-10,42%,16%
COc1ccc2c(c1)-c1nc(/N=C/c3c(O)ccc4ccccc34)sc1CC2,-18%,?,18,13µM*,1%
COc1cc(C2C(C#N)=C(N)Oc3cc(O)ccc32)cc2c1OCO2 (configuration not stated),?,i,102,2%,-15%
CN(C(=O)C=Cc1ccco1)c1ccccc1,-16%,-1%,18,2%,3%
CSc1ccc(CN(C)C(=O)C2CCN(C(=O)Nc3ccccc3)CC2)cc1,/,/,-8,10µM*,?
c1ccc(C(CN2CCOCC2)c2ccccc2)cc1,/,/,40,17%,4%
NC(=O)c1c(NC(=O)c2cccs2)sc2c1CCCCCC2,-27%,?,9,10µM*,/
O=C(NC1CCc2ccccc21)C1=CN2CCN(Cc3ccccc3)C(=O)N=C2O1 (configuration not stated),/,/,-13,/,/
Cc1ccc(Cn2c(=N)c(C(=O)NC3CCCC3)cc3c(=O)n4ccccc4nc32)cc1,/,/,/,?,-8%
FC(F)(F)c1cc(-c2cccs2)nc(N2CCOCC2)n1,-28%,/,-17,?,-11%
O=C(Nc1ccc(CN2CCCCC2)cc1)c1sc2ccccc2c1Cl,-10%,i,19,11µM*,4%
CC(C)c1ccc(C2C3=C(COC3=O)Nc3cc4c(cc32)OCO4)cc1 (configuration not stated),?,?,-88*,-46%,5%
Cc1ccc(-c2nnn(CC(=O)N(CC(=O)NC3CCCCC3)c3cccc(F)c3)n2)o1,-6%,5%,-22,3%,18%
CCOC(=O)N1CCc2c(sc3c2c(=O)n(Cc2ccccc2)c(=O)n3CC(=O)Nc2ccc(C)cc2C)C1,-4%,-19%,5,/,-12%
CCOc1ccc(Cl)cc1CSc1n[nH]c(CC)n1,/,/,-34,11µM*,-17%
CCOc1ccc(CCN2C(=O)c3ccc(C(=O)O)cc3C2=O)cc1OCC,/,/,-15,10%,-17%
O=C(NCc1ccccc1Cl)c1ccc(NC(=O)N2CCSc3ncccc32)cc1,-8%,-5%,+,/,-4%
Cc1cccc(N2CCN(S(=O)(=O)c3ccc(-c4cc(C(F)(F)F)on4)s3)CC2)c1C,-9%,i,-22,/,-22%
Cc1cccc(CS(=O)(=O)c2ncc(Cl)c(C(=O)Nc3nnc(C(C)C)s3)n2)c1,-6%,-7%,-100*,11µM*,8.9µM*
Nc1c2c(nc3ccccc13)CSCC2,-3%[7.34 µM],1%[7.34 µM],7,-5%,-10%
Cc1nc(SC(C)C(=O)NCC2CCCO2)c2cc(-c3ccccc3)sc2n1 (configuration not stated),-2%,5µM*,-89*,4%,16%
CCCN1CCN(CCCNC(=O)c2cc3c(=O)[nH]c4ccc(C)cc4c3s2)CC1,-29%,?,-101*,?,-19%
N=C(C[C@@H](O)COc1ccccc1-c1ccccc1)N1CCCCC1,/,/,/,/,-30%
CN1N=C(C(=O)N=c2sc3ccccc3n2C)CCC1=O,-5%,-1%,0,8%,22%
SMILES,VACV Venus inh,Vaccinia mCherry,HCMV inh,HCV inhibitor,FMDV inh
COC1CCCN(Cc2cn(C)nc2-c2ccc(Oc3ccccc3)cc2)C1 (configuration not stated),-20%,?,8,-4%,1%
CN(CC(=O)Nc1ccc(OC(F)(F)F)cc1)C(=O)c1ccccc1SCC(=O)N1CCCC1,-6%,-3%,-17,-11%,49%
COC(=O)c1sc2cc(C(F)(F)F)cnc2c1-c1cccnc1,/,/,12,0.56µM*,10%
CS(=O)(=O)c1nc(-c2ccccc2)cc(C(F)(F)F)n1,?,14µM*,-98*,10µM*,7.9µM*
CCCOc1ccc(NC(=O)CC2C(=O)N(CC)C(=S)N2CCCN2CCN(Cc3ccccc3)CC2)cc1 (configuration not stated),?,-29%,-84*,?,4%
CCCCNC(=O)C1CCN(Cc2ccc(OCc3ccccc3)cc2)CC1,-20%,/,-16,?,12%
COc1ccccc1NS(=O)(=O)c1ccc2oc(SCc3ccc(F)cc3)nc2c1,-19%,-25%,-37,35µM*,?
CCOC(=O)N1CCN(Cc2ccc3c(c2)CN(C(=O)c2cc(-c4ccccc4)on2)CCO3)CC1,-19%,-24%,/,/,28µM*
O=C(/C=C/c1cccnc1)/C=C/c1cccnc1,/,/,-97*,?,11µM*
Cc1ccc(C(C)NC(=S)NC2CCCCC2)c(C)c1 (configuration not stated),/,/,-78*,?,-25%
O=C(Nc1ccccc1F)N1CC(=O)N2[C@H](CO)[C@H](c3ccc(Br)cc3)[C@@H]2C1,/,/,18,/,/
N#Cc1ccc(/C=C/C(=O)c2cccnc2)cc1,/,/,9,?,40µM*
O=[N+]([O-])c1cc(/C=N/Nc2nc3ccccc3[nH]2)c(O)cc1O,?,2.8µM*,-99*,?,6%
COc1ccc(NC(=O)Nc2ccccc2SC)cc1OC,-6%,-6%,-1,?,61%
Cc1cc(C)n(-c2ccc(C(=O)OCC(=O)Nc3ccccc3F)cc2)n1,/,/,88,5%,-12%
Cc1ccc(-c2csc3ncnc(SCC(=O)O)c23)cc1,11%,i,21,-7%,-9%
Cc1ccc2c(c1)-c1c(ssc1=S)C(C)(C)N2C(=O)CSc1nncn1C,-26%,/,-3,10µM*,?
CC1(C(=O)NS(=O)(=O)c2cccc(C#N)c2)CCN1C(=O)Cc1cc(F)ccc1F (configuration not stated),14%,3%,-1,/,-17%
COc1ccc(NC(=O)CN(Cc2ccccc2)S(=O)(=O)c2ccc3nc(C)sc3c2)cc1,-4%,-7%,-10,/,-21%
Cc1cc(C)cc(NC(=O)CCS(=O)(=O)c2ccc3c(c2)oc(=O)n3C)c1,9%,0%,-1,/,-15%
CCC(C(=O)NCc1cccc(Br)c1)n1nc(C)c2c(C)n(-c3ccccc3)nc2c1=O (configuration not stated),-14%,-21%,?,/,?
